HT1080NT lethal: qHTS for induction of synthetic lethality in tumor cells producing 2HG: qHTS for the HT-1080-NT fibrosarcoma cell line; HT-1080-NT fibrosarcoma viability, CellTiter-Glo ATP luminescence, 48 h; Potency, µM (series often up to 46.1 µM), usual class: cytotoxic; actives 1.6% (n = 360,000); AID 686970, 2013;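 further: NT is the 2HG producing partner of a matched IDH1 knockdown line; nearly all actives have a fitted effect of over 55% in size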
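750 cells/well, RPMI + 5% FBS; 2 h settle, compound pin-transfer, 48 h at 37 degrees C. CellTiter-Glo 10 min RT, luminescence. Normalized to DMSO and media-only wells.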
HT1080 IDH1KD tx: qHTS for induction of synthetic lethality in tumor cells producing 2HG: qHTS for the HT-1080-IDH1KD cell line; Potency, µM (top dose mostly 46.1 µM), most hits filed as cytotoxic; actives 2% (n = 360,000); HT-1080 IDH1 knockdown viability, ATP luminescence, 48 h
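Knockdown cells (IDH1KD HT-1080) received compounds 2 h after plating at 750 cells/well and were kept 48 h at 37 °C in 5% FBS RPMI. A CellTiter-Glo luminescence read gave % activity for curve fitting.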
KB-V1 cytotox: qHTS assay for MDR1-selective chemotherapeutics: Primary screen using the drug-selected MDR subline cells KB-V1 | Potency, µM (doses to about 46.1 µM), actives largely listed as cytotoxic | AID 1347076, 2019 | KB-V1 MDR cells viability, CellTiter-Glo, 72 h | actives 3.4% (n = 400,000); further: nearly all actives have a fitted effect of over 60% in size
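Following 72 h at 37 degrees C with compound, KB-V1 cell viability was read by CellTiter-Glo luminescence, medium being phenol-red-free DMEM plus 10% FBS; concentration-response parameters came from normalized, curve-fitted qHTS data.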
SW480 rereplic: A quantitative high throughput screen for small molecules that induce DNA re-replication in SW480 colon adenocarcinoma cells | SW480 DNA re-replication, Hoechst DNA content imaging, 48 h | Potency, µM (doses to about 46.1 µM), hits mostly activators | actives 1.8% (n = 340,000) | AID 624297, 2012; further: nearly all actives have a fitted effect of over 55% in size
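Image-based read-out: total Hoechst fluorescence of nuclei (405 nm excitation, 500-530 nm emission), with hits raising the fraction of high-intensity nuclei. SW480 colon cells incubated 48 hr with compounds at 37 C.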
MCF10A rereplic: A quantitative high throughput screen for small molecules that induce DNA re-replication in MCF 10a normal breast cells | MCF 10A DNA re-replication, Hoechst nuclear intensity, 48 h | Potency, µM (doses to about 46.1 µM), hits mostly activators | actives 2.9% (n = 350,000); further: nearly all actives have a fitted effect of over 50% in size
KB-3-1 tox: qHTS assay for MDR1-selective chemotherapeutics: Primary screen using the parental adenocarcinoma cell KB-3-1; KB-3-1 viability, CellTiter-Glo ATP luminescence, 72 h; Potency, µM (series often up to 46.1 µM), actives largely listed as cytotoxic; actives 1.4% (n = 400,000); AID 1347075, 2019; further: nearly all actives have a fitted effect of over 60% in size
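Cells are dispensed, compounds pinned in, plates held at 37 °C for 72 h, then CellTiter-Glo is added and luminescence read after 10 minutes. Cell line: parental KB-3-1 in phenol-red-free DMEM, 10% FBS.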
Of the large screens only hits and unclear results are named; the others gave an inactive call. In the library only some 8% were active in any assay of this set; here they are far more common. The call rests on the fitted dose curve; in most records, active means well fitted curve in the direction sought with a large enough effect; inconclusive means small, poorly fitted or top-dose-only effect, or another doubt; inactive means no such curve, though single readings can be large; an effect the other way counts as inactive or inconclusive.

CC(C)CN1C(=O)c2ccc(NC(=O)c3cccs3)cc2C1=O	HT1080 IDH1KD tx inconclusive, KB-V1 cytotox 13µM, MCF10A rereplic inconclusive
Cn1c(Cc2cccs2)nnc1SCC(=O)N1CCCc2ccccc21	none
O=C1N/C(=C\c2ccccc2)c2ccccc21	HT1080NT lethal inconclusive, HT1080 IDH1KD tx inconclusive, KB-V1 cytotox inconclusive, SW480 rereplic inconclusive, MCF10A rereplic 18µM
CCN(CC)CCCNc1oc(/C=C/c2ccccc2)nc1C#N	SW480 rereplic 20.6µM, MCF10A rereplic inconclusive
O=C(CCCN1C(=O)S/C(=C\C=C\c2ccccc2)C1=O)Nc1ccc(O)cc1	HT1080NT lethal inconclusive, HT1080 IDH1KD tx 20.6µM, SW480 rereplic inconclusive, MCF10A rereplic 11.6µM
Cc1ccc(NC(=O)COC(=O)c2ccccc2OCC(=O)Nc2ccc(Br)cc2)c(C)c1	none (no result: HT1080NT lethal, HT1080 IDH1KD tx, SW480 rereplic, MCF10A rereplic)
NC(=S)NN=C1CCSCC1	none
COc1ccc(S(=O)(=O)N2CCCCCC2)cc1NC(=O)Cc1cc(OC)c(OC)c(OC)c1	KB-V1 cytotox 2.3µM
C=CCn1c(=O)c(C(=O)NCCc2ccccc2)c(O)c2ccccc21	KB-V1 cytotox 20.6µM
CN(C)/C=C/C(=O)c1ccc(F)cc1	MCF10A rereplic 18.4µM
Cc1cc2nc(Sc3c([N+](=O)[O-])nc(C)n3Cc3ccccc3)[nH]c2cc1C	HT1080NT lethal inconclusive, HT1080 IDH1KD tx inconclusive, SW480 rereplic inconclusive, MCF10A rereplic 21µM, KB-3-1 tox inconclusive
COC(=O)c1ccccc1COc1cccn2c(N(C)Cc3cccs3)c(C)nc12	HT1080NT lethal inconclusive, HT1080 IDH1KD tx inconclusive, KB-V1 cytotox 18.4µM, KB-3-1 tox inconclusive (no result: SW480 rereplic, MCF10A rereplic)
CC(=O)Nc1ccc(NC(=O)C2Cc3c(-c4ccc(Cl)cc4)ccnc3O2)cc1 (stereo not given)	HT1080NT lethal inconclusive (no result: SW480 rereplic, MCF10A rereplic)
Cc1ccc(S(=O)(=O)N(C)C)cc1NC(=O)c1ccccc1SCC(=O)N1CCCC1	none
CCC(c1nnnn1-c1ccc2c(c1)OCCO2)N1CCN(c2ccc(OC)cc2)CC1 (stereo not given)	KB-V1 cytotox 16µM, KB-3-1 tox inconclusive (no result: SW480 rereplic, MCF10A rereplic)
CN(CC(=O)NCCc1ccccc1)S(=O)(=O)c1ccccc1	KB-V1 cytotox inconclusive
c1ccc(CN2CCC(N3CCN(Cc4ccc5c(c4)OCO5)CC3)CC2)cc1	KB-V1 cytotox inconclusive, MCF10A rereplic 20.6µM
FC(F)(F)c1cccc(Sc2nc(-c3ccccc3)nnc2C(F)(F)F)c1	HT1080NT lethal inconclusive, HT1080 IDH1KD tx inconclusive, KB-V1 cytotox inconclusive, SW480 rereplic inconclusive, MCF10A rereplic 7.31µM, KB-3-1 tox 20.6µM
Cc1cc(C)c(NC(=O)CS(=O)CC(=O)NCCN2CCCCCC2)c(C)c1 (stereo not given)	MCF10A rereplic inconclusive
Cc1cc2ccccc2n1CCNC(=O)c1cc(C(F)(F)F)cc(C(F)(F)F)c1	none (no result: HT1080NT lethal, HT1080 IDH1KD tx, SW480 rereplic, MCF10A rereplic)
O=C(CCN1C(=O)/C(=C/c2ccccc2F)SC1=S)N[C@@H](CO)Cc1ccccc1	HT1080 IDH1KD tx inconclusive, SW480 rereplic 22.4µM, MCF10A rereplic inconclusive, KB-3-1 tox inconclusive
CCOC(=O)C1CCCN(C(=O)c2nn(-c3ccc(OC)cc3)c(=O)c3c2c2ccccc2n3C)C1 (stereo not given)	none (no result: HT1080NT lethal, HT1080 IDH1KD tx, SW480 rereplic, MCF10A rereplic)
COc1ccc(S(=O)(=O)N2CCN(Cc3c[nH]c4ccccc34)CC2)cc1	none
CCC(=O)NC(=S)Nc1ccc(N2CCOCC2)cc1	none

Source: PubChem BioAssay
